Test results as given in PubChem BioAssay (EPA / NIEHS).
Inconclusive results are not listed. Calls of active or inactive are those of the source. How the source made its calls: active means hit-call score of the fitted dose curve at least 0.9, where 1 is the maximum; inconclusive means response in the unintended direction; inactive means score below 0.9.

Experiment: Tanguay_ZF_120hpf_BRAI_legacy: (Legacy) Oregon State University Tanguay Lab 120 Hour Post-fertilization zebrafish Assay for Brain Malformation (AID 2283641)
Procedure, shortened: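 Tropical 5D wild-type zebrafish embryos were exposed statically in sealed, foil-covered plates at 28C until 120 hpf, with 0.64% (vol/vol) final DMSO. Brain malformation was scored present/absent by brightfield microscopy, relative to DMSO baseline.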
In the case of `C[N+]1(C)CCCCC1`, the outcome is reported as “inactive”.
In the case of `O=[N+]([O-])c1cc(C(F)(F)F)c(Cl)c([N+](=O)[O-])c1Nc1ncc(C(F)(F)F)cc1Cl`, the outcome is reported as “inactive”.
In the case of `CCCOCC(=Nc1ccc(Cl)cc1C(F)(F)F)n1ccnc1`, the outcome is reported as “inactive”.
In the case of `CCOC(=O)COc1cc(-c2nn(C)c(OC(F)F)c2Cl)c(F)cc1Cl`, the outcome is reported as “inactive”.
With `CCOP(=O)(SC(C)CC)N1CCSC1=O` (stereo unspecified) the outcome was “inactive”.
With `CC(COc1ccc(Oc2ccccc2)cc1)Oc1ccccn1` (stereo unspecified) the outcome was “inactive”.
For `CN(C)[C@@H]1C(=O)C(C(N)=O)=C(O)[C@@]2(O)C(=O)C3=C(O)c4c(O)cccc4[C@@](C)(O)[C@H]3[C@H](O)[C@@H]12`, the outcome was “inactive”.
For `COc1cccc(C(=O)NN(C(=O)c2cc(C)cc(C)c2)C(C)(C)C)c1C`, the outcome was “inactive”.
With `CCC(=NOC/C=C/Cl)C1=C(O)CC(C2CCOCC2)CC1=O` (stereo unspecified) the outcome was “inactive”.
In the case of `CCOP(=S)(OCC)OC(Cl)C(Cl)(Cl)Cl` (stereo unspecified), the outcome is reported as “inactive”.
For `CC1=NNC(=O)N(/N=C/c2cccnc2)C1`, the outcome was “inactive”.
With `Cc1ccn2nc(S(=O)(=O)Nc3c(F)cccc3F)nc2n1` the outcome was “inactive”.
With `Nc1c(Cl)cc([N+](=O)[O-])cc1Cl` the AC50 was 46.3 µM (active).
For `CCCSP(=O)(OCC)Oc1ccc(Br)cc1Cl` (stereo unspecified), the outcome was “inactive”.
In the case of `CCOP(=O)(OCC)Oc1cc(C)nc(C(C)C)n1`, the outcome is reported as “inactive”.
In the case of `COc1ccc(C(=CC(=O)N2CCOCC2)c2ccc(Cl)cc2)cc1OC`, the AC50 is reported as 40.9 µM (active).
In the case of `CNC(=O)ON=C(C)SC`, the outcome is reported as “inactive”.
With `COP(=O)(OC)OC(Br)C(Cl)(Cl)Br` (stereo unspecified) the outcome was “inactive”.
In the case of `CCc1cnc(C2=NC(C)(C(C)C)C(=O)N2)c(C(=O)O)c1` (stereo unspecified), the outcome is reported as “inactive”.
In the case of `Cc1nn(-c2cc(NS(C)(=O)=O)c(Cl)cc2Cl)c(=O)n1C(F)F`, the outcome is reported as “inactive”.
With `CC(C1CC1)C(O)(Cn1cncn1)c1ccc(Cl)cc1` (stereo unspecified) the AC50 was 22.6 µM (active).
For `CCNc1nc(Cl)nc(NC(C)(C)C#N)n1`, the outcome was “inactive”.
In the case of `COP(=O)(NC(C)=O)SC` (stereo unspecified), the outcome is reported as “inactive”.
In the case of `CCOP(=S)(OCC)Oc1ccc([N+](=O)[O-])cc1`, the outcome is reported as “inactive”.
For `CCc1cccc(CC)c1N(COC)C(=O)CCl`, the outcome was “inactive”.
In the case of `CNc1cnn(-c2cccc(C(F)(F)F)c2)c(=O)c1Cl`, the outcome is reported as “inactive”.
In the case of `CCOP(=S)(Oc1cnc(C(C)(C)C)nc1)OC(C)C` (stereo unspecified), the outcome is reported as “inactive”.
With `CSc1nc(NC(C)C)nc(NC(C)C)n1` the outcome was “inactive”.
In the case of `CN1COCN(Cc2cnc(Cl)s2)C1=N[N+](=O)[O-]`, the outcome is reported as “inactive”.
In the case of `O=C(O)c1cc(Oc2ccc(C(F)(F)F)cc2Cl)ccc1[N+](=O)[O-]`, the outcome is reported as “inactive”.
For `C=C(C)[C@H]1Cc2c(ccc3c2O[C@@H]2COc4cc(OC)c(OC)cc4[C@@H]2C3=O)O1`, the outcome was “inactive”.
With `CNC(=O)Oc1cccc2c1OC(C)(C)O2` the outcome was “inactive”.

Experiment: Tanguay_ZF_120hpf_SOMI_legacy: (Legacy) Oregon State University Tanguay Lab 120 Hour Post-fertilization zebrafish Assay for Somite Malformation (AID 2283647)
Procedure, shortened: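 Tropical 5D wild-type zebrafish embryos, dechorionated with pronase at 4 hpf, were placed singly at 6 hpf and statically exposed until 120 hpf at 28C in 0.64% DMSO. Somite malformation was scored present/absent by brightfield microscopy versus DMSO.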
For `C[N+]1(C)CCCCC1`, the outcome was “inactive”.
For `CCCOCC(=Nc1ccc(Cl)cc1C(F)(F)F)n1ccnc1`, the outcome was “inactive”.
For `CCOC(=O)COc1cc(-c2nn(C)c(OC(F)F)c2Cl)c(F)cc1Cl`, the outcome was “inactive”.
In the case of `CC(COc1ccc(Oc2ccccc2)cc1)Oc1ccccn1` (stereo unspecified), the outcome is reported as “inactive”.
For `CN(C)[C@@H]1C(=O)C(C(N)=O)=C(O)[C@@]2(O)C(=O)C3=C(O)c4c(O)cccc4[C@@](C)(O)[C@H]3[C@H](O)[C@@H]12`, the outcome was “inactive”.
For `COc1cccc(C(=O)NN(C(=O)c2cc(C)cc(C)c2)C(C)(C)C)c1C`, the outcome was “inactive”.
For `CCC(=NOC/C=C/Cl)C1=C(O)CC(C2CCOCC2)CC1=O` (stereo unspecified), the outcome was “inactive”.
In the case of `CCOP(=S)(OCC)OC(Cl)C(Cl)(Cl)Cl` (stereo unspecified), the outcome is reported as “inactive”.
With `CC1=NNC(=O)N(/N=C/c2cccnc2)C1` the outcome was “inactive”.
In the case of `Cc1ccn2nc(S(=O)(=O)Nc3c(F)cccc3F)nc2n1`, the outcome is reported as “inactive”.
For `Nc1c(Cl)cc([N+](=O)[O-])cc1Cl`, the outcome was “inactive”.
For `CCCSP(=O)(OCC)Oc1ccc(Br)cc1Cl` (stereo unspecified), the outcome was “inactive”.
For `CCOP(=O)(OCC)Oc1cc(C)nc(C(C)C)n1`, the outcome was “inactive”.
For `COc1ccc(C(=CC(=O)N2CCOCC2)c2ccc(Cl)cc2)cc1OC`, the outcome was “inactive”.
With `CCCSP(=O)(OCC)SCCC` the outcome was “inactive”.
With `COP(=O)(OC)OC(Br)C(Cl)(Cl)Br` (stereo unspecified) the outcome was “inactive”.
For `CCc1cnc(C2=NC(C)(C(C)C)C(=O)N2)c(C(=O)O)c1` (stereo unspecified), the outcome was “inactive”.
For `Cc1nn(-c2cc(NS(C)(=O)=O)c(Cl)cc2Cl)c(=O)n1C(F)F`, the outcome was “inactive”.
For `C#CC(C)(C)NC(=O)c1cc(Cl)cc(Cl)c1`, the outcome was “inactive”.
With `COP(=O)(NC(C)=O)SC` (stereo unspecified) the outcome was “inactive”.
For `CCOP(=S)(OCC)Oc1ccc([N+](=O)[O-])cc1`, the outcome was “inactive”.
With `CCc1cccc(CC)c1N(COC)C(=O)CCl` the outcome was “inactive”.
With `CNc1cnn(-c2cccc(C(F)(F)F)c2)c(=O)c1Cl` the outcome was “inactive”.
In the case of `CCOP(=S)(Oc1cnc(C(C)(C)C)nc1)OC(C)C` (stereo unspecified), the outcome is reported as “inactive”.
In the case of `CSc1nc(NC(C)C)nc(NC(C)C)n1`, the outcome is reported as “inactive”.
In the case of `C=C(C)[C@H]1Cc2c(ccc3c2O[C@@H]2COc4cc(OC)c(OC)cc4[C@@H]2C3=O)O1`, the outcome is reported as “inactive”.
With `CNC(=O)Oc1cccc2c1OC(C)(C)O2` the outcome was “inactive”.

Experiment: Tanguay_ZF_120hpf_PFIN_legacy: (Legacy) Oregon State University Tanguay Lab 120 Hour Post-fertilization zebrafish Assay for Pectoral Fin Malformation (AID 2283648);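 further: each larva judged yes or no for fin defect by brightfield with dead larvae skipped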
Procedure, shortened: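 Binary pectoral fin malformation call at 120 hpf by brightfield microscopy; 5D wild-type zebrafish, chorion removed at 4 hpf, one embryo per well from 6 hpf, static exposure at 28C; DMSO (0.64% final) as baseline.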
In the case of `C[N+]1(C)CCCCC1`, the outcome is reported as “inactive”.
With `O=[N+]([O-])c1cc(C(F)(F)F)c(Cl)c([N+](=O)[O-])c1Nc1ncc(C(F)(F)F)cc1Cl` the outcome was “inactive”.
With `CCCOCC(=Nc1ccc(Cl)cc1C(F)(F)F)n1ccnc1` the outcome was “inactive”.
With `CCOC(=O)COc1cc(-c2nn(C)c(OC(F)F)c2Cl)c(F)cc1Cl` the outcome was “inactive”.
In the case of `CCOP(=O)(SC(C)CC)N1CCSC1=O` (stereo unspecified), the outcome is reported as “inactive”.
In the case of `CC(COc1ccc(Oc2ccccc2)cc1)Oc1ccccn1` (stereo unspecified), the outcome is reported as “inactive”.
For `CN(C)[C@@H]1C(=O)C(C(N)=O)=C(O)[C@@]2(O)C(=O)C3=C(O)c4c(O)cccc4[C@@](C)(O)[C@H]3[C@H](O)[C@@H]12`, the outcome was “inactive”.
For `COc1cccc(C(=O)NN(C(=O)c2cc(C)cc(C)c2)C(C)(C)C)c1C`, the outcome was “inactive”.
With `CCC(=NOC/C=C/Cl)C1=C(O)CC(C2CCOCC2)CC1=O` (stereo unspecified) the outcome was “inactive”.
With `CCOP(=S)(OCC)OC(Cl)C(Cl)(Cl)Cl` (stereo unspecified) the outcome was “inactive”.
In the case of `CC1=NNC(=O)N(/N=C/c2cccnc2)C1`, the outcome is reported as “inactive”.
For `Cc1ccn2nc(S(=O)(=O)Nc3c(F)cccc3F)nc2n1`, the outcome was “inactive”.
In the case of `Nc1c(Cl)cc([N+](=O)[O-])cc1Cl`, the AC50 is reported as 42.1 µM (active).
For `CCCSP(=O)(OCC)Oc1ccc(Br)cc1Cl` (stereo unspecified), the outcome was “inactive”.
For `CCOP(=O)(OCC)Oc1cc(C)nc(C(C)C)n1`, the outcome was “inactive”.
With `COc1ccc(C(=CC(=O)N2CCOCC2)c2ccc(Cl)cc2)cc1OC` the AC50 was 45.5 µM (active).
For `CNC(=O)ON=C(C)SC`, the outcome was “inactive”.
With `CCCSP(=O)(OCC)SCCC` the outcome was “inactive”.
For `COP(=O)(OC)OC(Br)C(Cl)(Cl)Br` (stereo unspecified), the outcome was “inactive”.
With `CCc1cnc(C2=NC(C)(C(C)C)C(=O)N2)c(C(=O)O)c1` (stereo unspecified) the outcome was “inactive”.
In the case of `Cc1nn(-c2cc(NS(C)(=O)=O)c(Cl)cc2Cl)c(=O)n1C(F)F`, the outcome is reported as “inactive”.
In the case of `CC(C1CC1)C(O)(Cn1cncn1)c1ccc(Cl)cc1` (stereo unspecified), the AC50 is reported as 25.9 µM (active).
In the case of `CCNc1nc(Cl)nc(NC(C)(C)C#N)n1`, the outcome is reported as “inactive”.
With `COP(=O)(NC(C)=O)SC` (stereo unspecified) the outcome was “inactive”.
For `CCc1cccc(CC)c1N(COC)C(=O)CCl`, the outcome was “inactive”.
For `CNc1cnn(-c2cccc(C(F)(F)F)c2)c(=O)c1Cl`, the outcome was “inactive”.
In the case of `CCOP(=S)(Oc1cnc(C(C)(C)C)nc1)OC(C)C` (stereo unspecified), the outcome is reported as “inactive”.
With `CSc1nc(NC(C)C)nc(NC(C)C)n1` the outcome was “inactive”.
In the case of `CN1COCN(Cc2cnc(Cl)s2)C1=N[N+](=O)[O-]`, the outcome is reported as “inactive”.
With `O=C(O)c1cc(Oc2ccc(C(F)(F)F)cc2Cl)ccc1[N+](=O)[O-]` the outcome was “inactive”.
In the case of `C=C(C)[C@H]1Cc2c(ccc3c2O[C@@H]2COc4cc(OC)c(OC)cc4[C@@H]2C3=O)O1`, the outcome is reported as “inactive”.
With `CNC(=O)Oc1cccc2c1OC(C)(C)O2` the outcome was “inactive”.
